Consider 17 molecules from ChEMBL document CHEMBL1961873, “Compounds: GSK PKIS; Assays: Nanosyn kinase panel” (2012).

For test [1], the target named is Glycogen synthase kinase-3 beta (Homo sapiens) (UniProt P49841). Conditions: at 1 µM.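 Note: reported values are mean percent inhibition of GSK3B.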
In test [2] the target is Homeodomain-interacting protein kinase 1 (Homo sapiens) (UniProt Q86Z02). Conditions: at 0.1 µM.
For test [3] the target is unchanged. Conditions: at 1 µM.
Test [4] deals with T1, Homeodomain-interacting protein kinase 4 (Homo sapiens) (UniProt Q8NE63).
T1 sequence (whole entry): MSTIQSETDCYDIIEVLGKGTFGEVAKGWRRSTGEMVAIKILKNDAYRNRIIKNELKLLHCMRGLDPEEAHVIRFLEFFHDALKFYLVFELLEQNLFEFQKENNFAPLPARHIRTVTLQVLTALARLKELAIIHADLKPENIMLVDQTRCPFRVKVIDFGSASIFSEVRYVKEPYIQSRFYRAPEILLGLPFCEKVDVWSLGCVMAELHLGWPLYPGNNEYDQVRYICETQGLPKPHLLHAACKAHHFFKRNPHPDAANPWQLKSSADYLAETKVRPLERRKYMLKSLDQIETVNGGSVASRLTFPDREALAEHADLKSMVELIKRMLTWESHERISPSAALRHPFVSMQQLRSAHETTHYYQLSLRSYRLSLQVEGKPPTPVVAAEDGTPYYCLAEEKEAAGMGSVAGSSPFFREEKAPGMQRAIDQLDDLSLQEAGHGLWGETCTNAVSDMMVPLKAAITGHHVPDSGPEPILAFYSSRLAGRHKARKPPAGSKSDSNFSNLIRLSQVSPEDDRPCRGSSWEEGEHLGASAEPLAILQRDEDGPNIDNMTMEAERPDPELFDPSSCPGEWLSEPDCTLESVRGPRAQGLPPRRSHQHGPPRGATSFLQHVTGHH
The settings on record: at 0.1 µM.

Test [5] concerns the target T1, Homeodomain-interacting protein kinase 4 (Homo sapiens). Conditions: at 1 µM.
In test [6] the target is Mitogen-activated protein kinase 9 (Homo sapiens) (UniProt P45984). Conditions: at 0.1 µM.
Chain of Mitogen-activated protein kinase 9 (Homo sapiens) (P45984 whole entry, looked up): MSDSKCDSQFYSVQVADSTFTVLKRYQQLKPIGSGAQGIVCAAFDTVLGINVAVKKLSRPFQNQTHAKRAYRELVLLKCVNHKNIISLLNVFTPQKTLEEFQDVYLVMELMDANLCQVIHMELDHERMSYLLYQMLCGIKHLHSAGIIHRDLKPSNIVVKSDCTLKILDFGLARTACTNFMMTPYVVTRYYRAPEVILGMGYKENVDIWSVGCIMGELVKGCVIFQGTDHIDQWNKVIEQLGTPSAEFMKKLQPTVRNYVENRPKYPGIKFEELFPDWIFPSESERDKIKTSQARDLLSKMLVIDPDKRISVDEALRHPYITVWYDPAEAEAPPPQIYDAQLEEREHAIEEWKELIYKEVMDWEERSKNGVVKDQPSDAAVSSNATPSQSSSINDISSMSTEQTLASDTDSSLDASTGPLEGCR
Test [7] shares this target. Conditions: at 1 µM.
For test [8], the target named is Mitogen-activated protein kinase 1 (Homo sapiens) (UniProt P28482). The settings on record: at 0.1 µM.
Chain of Mitogen-activated protein kinase 1 (Homo sapiens) (P28482 whole entry): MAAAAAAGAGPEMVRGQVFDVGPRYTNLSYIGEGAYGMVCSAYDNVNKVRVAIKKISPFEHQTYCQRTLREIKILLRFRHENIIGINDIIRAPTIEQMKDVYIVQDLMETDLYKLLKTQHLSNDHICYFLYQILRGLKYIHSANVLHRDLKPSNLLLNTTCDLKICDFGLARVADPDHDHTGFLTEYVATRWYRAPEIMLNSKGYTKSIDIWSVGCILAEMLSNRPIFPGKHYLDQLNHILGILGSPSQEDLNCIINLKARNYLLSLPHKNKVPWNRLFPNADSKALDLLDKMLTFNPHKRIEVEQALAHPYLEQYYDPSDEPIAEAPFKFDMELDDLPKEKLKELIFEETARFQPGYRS
Test [9] has the same target. Conditions: at 1 µM.
Test [10] concerns the target Mitogen-activated protein kinase 3 (Homo sapiens) (UniProt P27361). Conditions: at 0.1 µM.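 Note: each value is a mean inhibition figure.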

Chain of Mitogen-activated protein kinase 3 (Homo sapiens) (P27361 whole entry): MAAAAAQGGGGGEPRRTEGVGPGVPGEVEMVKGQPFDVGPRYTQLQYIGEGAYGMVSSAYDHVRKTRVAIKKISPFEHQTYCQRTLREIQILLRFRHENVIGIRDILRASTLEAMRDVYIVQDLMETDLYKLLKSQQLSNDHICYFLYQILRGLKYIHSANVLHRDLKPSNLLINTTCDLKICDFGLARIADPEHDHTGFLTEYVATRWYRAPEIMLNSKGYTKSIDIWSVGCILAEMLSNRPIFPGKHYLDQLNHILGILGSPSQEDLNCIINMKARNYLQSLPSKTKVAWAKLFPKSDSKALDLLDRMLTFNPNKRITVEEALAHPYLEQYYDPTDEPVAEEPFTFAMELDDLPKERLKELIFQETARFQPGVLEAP
Chain of Glycogen synthase kinase-3 beta (Homo sapiens) (P49841 whole entry, looked up): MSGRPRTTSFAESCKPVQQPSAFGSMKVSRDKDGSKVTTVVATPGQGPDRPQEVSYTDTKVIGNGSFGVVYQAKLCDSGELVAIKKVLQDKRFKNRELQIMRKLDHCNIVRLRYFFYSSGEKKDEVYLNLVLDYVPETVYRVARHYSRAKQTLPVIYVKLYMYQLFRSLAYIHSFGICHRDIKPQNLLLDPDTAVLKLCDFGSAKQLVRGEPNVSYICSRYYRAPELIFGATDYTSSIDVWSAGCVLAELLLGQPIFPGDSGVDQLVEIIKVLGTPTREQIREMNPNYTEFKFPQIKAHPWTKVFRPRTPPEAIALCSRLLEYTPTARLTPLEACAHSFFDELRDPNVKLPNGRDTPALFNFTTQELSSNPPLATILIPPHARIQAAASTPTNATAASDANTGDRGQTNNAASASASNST
Chain of Homeodomain-interacting protein kinase 1 (Homo sapiens) (Q86Z02 whole entry, looked up): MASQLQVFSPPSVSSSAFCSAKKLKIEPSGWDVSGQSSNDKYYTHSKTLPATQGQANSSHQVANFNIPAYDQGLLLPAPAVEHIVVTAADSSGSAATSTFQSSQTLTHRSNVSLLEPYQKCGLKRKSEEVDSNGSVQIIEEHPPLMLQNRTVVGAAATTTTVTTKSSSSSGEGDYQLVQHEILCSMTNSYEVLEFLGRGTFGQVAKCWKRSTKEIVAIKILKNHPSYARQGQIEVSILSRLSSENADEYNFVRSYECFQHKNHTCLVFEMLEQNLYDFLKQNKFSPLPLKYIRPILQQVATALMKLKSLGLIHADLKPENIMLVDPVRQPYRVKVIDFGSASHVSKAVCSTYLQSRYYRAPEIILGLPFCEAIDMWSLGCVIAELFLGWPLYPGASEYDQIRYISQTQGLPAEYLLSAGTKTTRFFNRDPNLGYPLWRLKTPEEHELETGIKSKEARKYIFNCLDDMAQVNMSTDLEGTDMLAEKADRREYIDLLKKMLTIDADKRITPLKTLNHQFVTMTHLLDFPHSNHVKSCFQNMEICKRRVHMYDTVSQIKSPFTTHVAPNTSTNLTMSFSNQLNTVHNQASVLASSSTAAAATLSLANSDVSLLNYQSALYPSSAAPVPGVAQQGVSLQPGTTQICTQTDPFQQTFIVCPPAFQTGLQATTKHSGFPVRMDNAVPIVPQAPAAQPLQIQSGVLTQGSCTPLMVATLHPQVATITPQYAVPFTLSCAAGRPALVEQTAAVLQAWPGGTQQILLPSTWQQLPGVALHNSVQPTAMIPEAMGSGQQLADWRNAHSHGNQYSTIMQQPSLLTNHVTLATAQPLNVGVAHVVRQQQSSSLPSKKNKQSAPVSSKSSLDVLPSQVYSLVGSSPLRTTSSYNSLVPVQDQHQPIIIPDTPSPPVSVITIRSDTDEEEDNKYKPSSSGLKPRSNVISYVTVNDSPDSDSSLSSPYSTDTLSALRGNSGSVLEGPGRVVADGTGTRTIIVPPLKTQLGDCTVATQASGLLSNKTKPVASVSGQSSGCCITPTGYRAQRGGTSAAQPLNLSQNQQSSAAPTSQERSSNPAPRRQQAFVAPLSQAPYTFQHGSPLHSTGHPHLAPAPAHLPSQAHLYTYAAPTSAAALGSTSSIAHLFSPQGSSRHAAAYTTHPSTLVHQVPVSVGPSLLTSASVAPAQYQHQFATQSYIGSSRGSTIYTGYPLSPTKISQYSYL

As to `FC(F)(F)c1ccc(-c2nn3ncccc3c2-c2ccnc(Nc3ccc4c(c3)OCCO4)n2)cc1`, the inhibition is 9.99% in [1]; 9.14% in [2]; 7.72% in test [3]; 9.55% in test [4]; 11.2% in test [5]; 3% in test [6]. Besides, the inhibition in test [7] is 32.6%; in [8] it was 1.76%; in test [9] it was -1.13%; in [10], 3.25%.
Take `O=S(=O)(CCOCc1ccc(-c2ccc3ncnc(Nc4ccc(OCc5cccc(F)c5)c(Cl)c4)c3c2)o1)c1ccccc1`: the inhibition in test [1] is 5.91%; in [2], -2.8%; in [3], 2.64%; in test [4] it was 2.22%; in test [5] it was 5.69%; in test [6], 0.13%. Besides, the inhibition in test [7] was found to be 0.74%; in [8] it was 2.68%; in test [9], 3.54%; in test [10] it was 3.68%.
In the case of `NS(=O)(=O)c1ccc(Nc2cc(-c3cccc(O)c3)n[nH]2)cc1`, the inhibition in test [1] was 5.21%; in test [2], -1.93%; in [3], 2.36%; in test [4], 0.59%; in [5], 3.33%; in test [6] it was 5.37%. Moreover, the inhibition in test [7] was determined as 6.35%; in test [8], 5.89%; in test [9], 4.96%; in test [10] it was 4.41%.
In the case of `COC(=O)c1cncc(/C=C/c2c(C)cc(O)cc2C)c1`, the inhibition is 12.9% in test [1]; 5.96% in test [2]; 7.63% in test [3]; 2.51% in test [4]; 6.29% in test [5]; -0.35% in test [6]. Moreover, the inhibition in test [7] was 2.18%; in test [8], 4.28%; in test [9] it was 4.13%; in test [10], 3.96%.
Turning to `COc1cccc(-n2ncc3c(N/N=C/c4ccc(S(C)(=O)=O)cc4)ncnc32)c1`, the inhibition turned out to be 79% in test [1]; 21.4% in [2]; 64.3% in test [3]; 18.3% in test [4]; 60.6% in test [5]; 1.92% in test [6]. The inhibition stood at 4.9% in [7], 1.63% in [8], 1.93% in [9] and 2.27% in [10].
As to `COc1cc(/C=N/Nc2ncnc3c2cnn3C(C)C)ccc1O`, the inhibition in test [1] was 32.9%; in [2], 0.71%; in test [3] it was 16.1%; in test [4], 1.74%; in test [5] it was 19.6%; in [6] it was 2.63%. Further, the inhibition turned out to be 3.44% in test [7], 1.48% in [8], 2.57% in [9] and 1.63% in test [10].
Turning to `COc1cc(Nc2nccc(-c3cnn4ncccc34)n2)cc(OC)c1`, the inhibition in test [1] was 89.9%; in test [2] it was 86.8%; in [3] it was 93.7%; in [4], 30.6%; in test [5], 76.3%; in test [6], 10.4%. Moreover, the inhibition in [7] came out at 48.1%; in test [8], 2.31%; in test [9], 19.7%; in test [10] it was 2.46%.
As to `Nc1nccc(-c2c(-c3ccc(F)cc3)ncn2CCCN2CCOCC2)n1`, the inhibition was 4.68% in test [1]; 0.97% in test [2]; -1.48% in test [3]; 0.18% in test [4]; -0.66% in test [5]; 4.45% in [6]. The inhibition in test [7] was 15.8%; in test [8] it was 6.64%; in [9] it was 4.64%; in [10], 3.65%.
As for `Cc1ccc(Nc2ccnc(Nc3cccc(C(N)=O)c3)n2)cc1O`, the inhibition in test [1] was 17.4%; in test [2] it was -4.04%; in test [3], 0.47%; in [4], 2.33%; in test [5] it was 10.8%; in test [6], 3.91%. Also, the inhibition in test [7] stood at 14.6%; in test [8], 4.59%; in test [9], 4.19%; in test [10] it was 3.66%.
Turning to `[O-][S+]1CCN(Cc2ccc(-c3ccc4ncnc(Nc5ccc(OCc6ccccc6)c(Cl)c5)c4c3)o2)CC1`, the inhibition in test [1] is 1.33%; in [2], -1.84%; in [3] it was 0.05%; in test [4], 0.81%; in [5] it was 2.27%; in [6], -0.11%. Moreover, the inhibition in test [7] worked out at 2.26%; in test [8], 3.15%; in test [9] it was 4.09%; in test [10], 1.32%.
Regarding `CCn1c(-c2nonc2N)nc2c(C#CC(C)(C)O)nc(OCCNC)cc21`, the inhibition is 46.8% in [1]; -1.59% in test [2]; 7.86% in [3]; 0.33% in test [4]; 1.92% in test [5]; 3.85% in test [6]. The inhibition in test [7] came out at 2.84%; in [8], 5.46%; in [9], 5.18%; in test [10], 3.73%.
Consider `C[C@@H](Oc1cc(-n2cnc3ccc(OCC4CCN(C)CC4)cc32)sc1C(N)=O)c1ccccc1C(F)(F)F`, for which the inhibition is 2.74% in test [1]; -3.51% in test [2]; 9.66% in test [3]; 4.86% in test [4]; 32.3% in test [5]; -0.81% in test [6]. The inhibition in [7] is -1.11%; in test [8], 0.24%; in test [9], 0.02%; in test [10] it was -1.53%.
In the case of `O=C1Nc2ccccc2/C1=C/Nc1ccc2[nH]c(=O)[nH]c2c1`, the inhibition was 12% in test [1]; 1.38% in [2]; 6.25% in test [3]; 2.76% in test [4]; 5.62% in test [5]; 4.66% in [6]. Also, the inhibition in test [7] worked out at 12.5%; in test [8], 5.93%; in test [9] it was 5.63%; in test [10], 5.69%.
Consider `c1ccc(Nc2ncc(-c3ccccc3)o2)cc1`, for which the inhibition in test [1] was 13.3%; in test [2] it was -2.56%; in test [3], 3.15%; in test [4] it was 1.19%; in test [5] it was 6.31%; in [6], 6.78%. Besides, the inhibition was 12.9% in test [7], 6.94% in test [8], 7.41% in test [9] and 6.5% in [10].
Turning to `CN(c1ccc(NC(=O)Nc2ccc(OC(F)(F)F)cc2)cc1)c1ccnc(Nc2cccc(S(N)(=O)=O)c2)n1`, the inhibition was determined as 13.6% in [1]; 1.06% in test [2]; 34% in [3]; 62.4% in test [4]; 83.6% in test [5]; 1.46% in [6]. Also, the inhibition in test [7] turned out to be 3.15%; in test [8] it was 4.33%; in [9] it was 3.93%; in test [10], 2.67%.
For `Cc1ccc2c(c1)/C(=N/Nc1ccc(S(N)(=O)=O)cc1)C(=O)N2`, the inhibition in [1] is 23.7%; in test [2] it was -4.8%; in [3] it was 0%; in test [4] it was -2.11%; in test [5], -0.65%; in test [6], 2.38%. For the same molecule, the inhibition in test [7] was 1.49%; in test [8] it was -0.67%; in [9], 2.7%; in [10] it was 2.34%.
As to `OCc1ccc(-c2nc(-c3ccccn3)c(-c3ccc4c(c3)OCO4)[nH]2)cc1`, the inhibition was determined as 3.44% in test [1]; 0.23% in test [2]; 4.92% in [3]; 1.72% in [4]; 0.79% in test [5]; 2.15% in test [6]. For the same molecule, the inhibition in test [7] came to 5.14%; in test [8], 5.49%; in test [9], 3.7%; in [10], 3.56%.
